The values below come from PubChem BioAssay (Tox21).

Assay [1] has as its target Thyrotropin-releasing hormone receptor (Homo sapiens) (UniProt P34981). Kind of assay: qHTS assay to identify small molecule agonists of the thyrotropin-releasing hormone receptor (TRHR) signaling pathway (AID 1346891; calls by dose curve;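 also: HEK293 cells expressing TRHR with calcium dye readout; series mostly up to about 58 µM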). The method in brief: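 HEK293/TRHR cells, 1500 per well, 18 h 37 °C; Ca dye 2 h 37 °C; pin-tool compound addition (agonist mode); kinetic fluorescence 3 min, 1 s reads; 15 concentrations, triplicate.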

A short description of assay [2]: Human pregnane X receptor (PXR) small molecule agonists, qHTS cell viability counter screen (AID 1346977). Also: nearly all actives have a fitted effect of over 50% in size. The method in brief:
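Fluorescence read-out (CellTiter-Fluor) of viability in PXR-Luc HepG2 cells, multiplexed with the luciferase agonist read. Compounds in DMSO added after 5hr plating; 24hr total exposure at 37C, 5% CO2.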

Assay [3] in a line: Caspase-3/7 induction in HepG2 cells by small molecules, qHTS assay (AID 1346978). Also: nearly all actives have a fitted effect of over 15% in size. The method in brief: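 Wild-type HepG2 cells, 2,000/well, settled 5 hr at 37 C and 5% CO2, then compound-treated for 17 hr; caspase-3/7 activity read by luminescent Caspase-Glo 3/7 after 30 min at room temperature.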
Assay [4] is described as follows: Caspase-3/7 induction in CHO-K1 cells by small molecules, qHTS cell viability counter screen (AID 1346979). Also: nearly all actives have a fitted effect of over 35% in size. The method in brief:
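CHO-K1 wt, 1,500 cells/well; 5hr pre-incubation 37C/5% CO2; compound pin transfer (DMSO); 16hr exposure; CellTiter-Fluor added, 1hr, fluorescence read.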

Assay [5] is described as follows: Caspase-3/7 induction in CHO-K1 cells by small molecules, qHTS assay (AID 1346980). Also: nearly all actives have a fitted effect of over 15% in size. The method in brief:
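Wild-type CHO-K1 cells exposed to compounds for 17hr at 37 C, 5% CO2. Caspase-3/7 activity then measured by Caspase-Glo 3/7 luminescence after 30min at room temperature.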

Assay [6] is described as follows: Caspase-3/7 induction in HepG2 cells by small molecules, qHTS cell viability counter screen (AID 1346981). Also: series mostly up to about 92 µM; nearly all actives have a fitted effect of over 30% in size. The method in brief: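 Steps: seed 2,000 HepG2 cells per well; incubate 5 hr at 37 C; pin-add compounds in DMSO; incubate 16 hr; add CellTiter-Fluor; after 1 hr at 37 C and 5% CO2, read fluorescence.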
The target in assay [7] is Nuclear receptor subfamily 1 group I member 2 (Homo sapiens) (UniProt O75469). Nature of the assay: Human pregnane X receptor (PXR) small molecule agonists, qHTS assay (AID 1346982). Also: nearly all actives have a fitted effect of over 35% in size. Also: potency is read from the fitted curve at half-maximal effect. The essentials:
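Agonist mode qHTS: PXR-Luc HepG2 cells plated 5 hr before DMSO-dissolved compounds were pinned in, cultured 24 hr at 37 C, 5% CO2; ONE-Glo luminescence readout.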

Assay [8] deals with Cytochrome P450 2D6 (Homo sapiens) (UniProt P10635). Kind of assay: Cytochrome P450 Family 2 Subfamily D Member 6 (CYP2D6) small molecule antagonists: luciferase reporter qHTS assay (AID 1671196). Also: nearly all actives have a fitted effect of over 50% in size. Also: potency is read from the fitted curve at half-maximal effect. The method in brief: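 P450-Glo format: CYP2D6 converts a proluciferin substrate to luciferin in an NADPH-driven reaction lasting 1 h at room temperature. Light output, proportional to CYP2D6 activity, reflects interference by test chemicals.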
Cytochrome P450 2D6 (Homo sapiens), sequence (P10635 whole entry, looked up): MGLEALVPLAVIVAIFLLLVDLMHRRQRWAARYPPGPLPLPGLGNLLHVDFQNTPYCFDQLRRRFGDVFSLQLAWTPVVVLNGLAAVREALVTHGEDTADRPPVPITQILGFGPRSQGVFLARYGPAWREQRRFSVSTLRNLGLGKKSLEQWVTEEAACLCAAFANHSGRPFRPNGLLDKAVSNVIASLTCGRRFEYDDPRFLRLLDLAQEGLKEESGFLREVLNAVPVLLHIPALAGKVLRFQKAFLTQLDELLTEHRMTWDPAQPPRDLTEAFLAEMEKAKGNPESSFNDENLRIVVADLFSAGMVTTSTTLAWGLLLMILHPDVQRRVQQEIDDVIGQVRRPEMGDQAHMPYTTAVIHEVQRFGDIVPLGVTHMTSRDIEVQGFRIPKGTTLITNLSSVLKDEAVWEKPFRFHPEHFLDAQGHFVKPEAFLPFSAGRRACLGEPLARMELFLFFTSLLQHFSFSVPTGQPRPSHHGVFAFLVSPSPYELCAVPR

Assay [9] deals with Cytochrome P450 2C19 (Homo sapiens) (UniProt P33261). Kind of assay: Cytochrome P450 Family 2 Subfamily C Member 19 (CYP2C19) small molecule antagonists: luciferase reporter qHTS assay (AID 1671197). Also: series mostly up to about 120 µM; nearly all actives have a fitted effect of over 65% in size. The method in brief:
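Inhibition of CYP2C19 was scored from loss of luminescence in a P450-Glo proluciferin substrate assay, NADPH-started and run 1 h at 37C, with ketoconazole as positive control.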

For assay [10], the target named is Cytochrome P450 2C9 (Homo sapiens) (UniProt P11712). Kind of assay: Cytochrome P450 Family 2 Subfamily C Member 9 (CYP2C9) small molecule antagonists: luciferase reporter qHTS assay (AID 1671198). Also: nearly all actives have a fitted effect of over 50% in size. Also: potency is read from the fitted curve at half-maximal effect. The essentials:
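P450-Glo proluciferin substrate with CYP2C9 enzyme; 10 min RT preincubation, then NADPH regeneration 1 h at 37C; luciferin detection reagent 20 min RT, luminescence in relative luminescence units.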

Assay [11] addresses Cytochrome P450 1A2 (Homo sapiens) (UniProt P05177). Nature of the assay: Cytochrome P450 Family 1 Subfamily A Member 2 (CYP1A2) small molecule antagonists: luciferase reporter qHTS assay (AID 1671199). Also: series mostly up to about 120 µM; nearly all actives have a fitted effect of over 50% in size. The method in brief: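 Inhibition of CYP1A2 conversion of proluciferin to luciferin, detected by luminescence. Reaction run 1 h at room temperature with NADPH regeneration after brief compound preincubation.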

Assay [12] deals with Voltage-gated inwardly rectifying potassium channel KCNH2 (Homo sapiens) (UniProt Q12809). Nature of the assay: Human Ether-a-go-go-Related Gene (hERG) channel small molecule antagonists: fluorescence cell-based qHTS assay (AID 1671200). The essentials: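 Read-out: thallium influx as a surrogate for potassium, tracked as fluorescence (480 nm ex/540 nm em) every second for 2 min after Stimulus Buffer addition in dye-loaded hERG-U2OS cells.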
Voltage-gated inwardly rectifying potassium channel KCNH2 (Homo sapiens), sequence (Q12809 whole entry, looked up): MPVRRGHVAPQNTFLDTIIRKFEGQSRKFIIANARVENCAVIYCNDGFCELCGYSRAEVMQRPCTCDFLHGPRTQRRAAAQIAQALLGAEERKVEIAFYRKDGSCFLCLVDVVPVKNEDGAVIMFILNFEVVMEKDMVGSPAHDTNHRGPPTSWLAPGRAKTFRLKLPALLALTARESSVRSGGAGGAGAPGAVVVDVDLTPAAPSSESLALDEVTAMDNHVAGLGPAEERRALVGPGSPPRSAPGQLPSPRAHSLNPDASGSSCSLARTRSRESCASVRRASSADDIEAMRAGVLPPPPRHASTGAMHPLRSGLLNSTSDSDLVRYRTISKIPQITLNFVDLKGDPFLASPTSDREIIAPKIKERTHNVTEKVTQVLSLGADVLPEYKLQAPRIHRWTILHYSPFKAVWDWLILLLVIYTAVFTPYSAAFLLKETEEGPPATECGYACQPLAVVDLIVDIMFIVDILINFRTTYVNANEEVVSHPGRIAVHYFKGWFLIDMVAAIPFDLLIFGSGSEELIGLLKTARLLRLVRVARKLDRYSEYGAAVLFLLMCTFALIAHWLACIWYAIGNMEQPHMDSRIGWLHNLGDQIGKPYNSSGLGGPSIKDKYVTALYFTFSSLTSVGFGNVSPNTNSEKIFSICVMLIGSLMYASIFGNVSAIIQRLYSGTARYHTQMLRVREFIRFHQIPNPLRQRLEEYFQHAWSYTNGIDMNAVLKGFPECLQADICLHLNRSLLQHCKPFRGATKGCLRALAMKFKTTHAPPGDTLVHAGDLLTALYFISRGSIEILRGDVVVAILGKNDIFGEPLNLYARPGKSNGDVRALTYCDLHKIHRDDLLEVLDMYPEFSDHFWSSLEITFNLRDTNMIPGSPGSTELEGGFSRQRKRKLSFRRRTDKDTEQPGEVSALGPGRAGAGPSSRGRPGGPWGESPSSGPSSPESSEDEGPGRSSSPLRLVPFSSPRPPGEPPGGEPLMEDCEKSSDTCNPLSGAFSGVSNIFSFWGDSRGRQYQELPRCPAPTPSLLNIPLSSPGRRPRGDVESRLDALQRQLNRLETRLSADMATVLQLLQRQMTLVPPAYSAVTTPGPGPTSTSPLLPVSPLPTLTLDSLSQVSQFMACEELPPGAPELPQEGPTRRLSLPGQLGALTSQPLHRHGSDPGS

Assay [13] has as its target Cytochrome P450 3A4 (Homo sapiens) (UniProt P08684). Kind of assay: Cytochrome P450 Family 3 Subfamily A Member 4 (CYP3A4) small molecule antagonists: luciferase reporter qHTS assay (AID 1671201). The method in brief: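 Luminescent readout (RLU) proportional to CYP3A4 activity, from luciferin generated off a proluciferin substrate. Enzyme–substrate mix plus compound 10 min at room temp, NADPH regeneration 1 h, detection reagent 20 min.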

Assay [14] concerns the target Nuclear receptor subfamily 1 group I member 2 (Rattus norvegicus) (UniProt Q9R1A7). Nature of the assay: Rat pregnane X receptor (rPXR) activation by small molecules, qHTS assay (AID 1346983). Also: nearly all actives have a fitted effect of over 20% in size. Particulars: rPXR luciferase reporter cells, One-Glo luminescence, 24 h; max activation: active compounds read high. The essentials:
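Cell-based rPXR activation assay: rPXR cells, 2,000 per well, rested 5hr at 37 C, then exposed to compounds in DMSO for 24 hr at 37 C. Luciferase activity read by One-Glo luminescence after 30 min at room temperature.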

Assay [15] has as its target Nuclear receptor subfamily 1 group I member 2 (Homo sapiens) (UniProt O75469). Nature of the assay: Human pregnane X receptor (PXR) activation by small molecules, qHTS assay (AID 1346985). Also: nearly all actives have a fitted effect of over 40% in size. The essentials:
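DPX-2 cells (HepG2 co-transfected with a PXR response element and a CYP3A4-promoter luciferase construct) were seeded at 2,000 per well, rested 5 hr at 37C, then exposed to DMSO-dissolved compounds for 24 hr. Activation was read as luciferase luminescence.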

A number with no mark means an inactive call. Records with an inconclusive call do not appear. The source made the active and inactive calls. Unless noted, calls follow the shape of the dose curve; as a rule, active = well fitted curve in the direction sought with a large enough effect in the repeat runs; inconclusive = weak or mixed curves; inactive = no such curve, though single readings can be large; an effect the other way counts as inactive or inconclusive.
% is scaled to controls: 0 for no effect and ±100 for the full control effect.

Cytochrome P450 3A4 (Homo sapiens), sequence (P08684 whole entry, looked up): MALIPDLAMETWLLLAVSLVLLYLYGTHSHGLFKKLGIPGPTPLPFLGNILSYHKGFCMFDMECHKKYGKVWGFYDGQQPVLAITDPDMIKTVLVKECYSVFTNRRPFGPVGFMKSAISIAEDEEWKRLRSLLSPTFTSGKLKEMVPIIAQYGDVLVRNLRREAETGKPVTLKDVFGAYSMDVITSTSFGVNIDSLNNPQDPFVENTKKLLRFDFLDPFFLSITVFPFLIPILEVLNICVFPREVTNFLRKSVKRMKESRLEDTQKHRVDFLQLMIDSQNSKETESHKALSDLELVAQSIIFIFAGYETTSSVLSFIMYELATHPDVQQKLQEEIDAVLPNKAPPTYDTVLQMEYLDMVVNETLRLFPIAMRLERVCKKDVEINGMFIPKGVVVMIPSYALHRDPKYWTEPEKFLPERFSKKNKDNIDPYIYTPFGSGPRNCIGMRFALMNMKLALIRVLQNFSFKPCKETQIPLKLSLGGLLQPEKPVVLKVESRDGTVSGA
Cytochrome P450 2C19 (Homo sapiens), sequence (P33261 whole entry, looked up): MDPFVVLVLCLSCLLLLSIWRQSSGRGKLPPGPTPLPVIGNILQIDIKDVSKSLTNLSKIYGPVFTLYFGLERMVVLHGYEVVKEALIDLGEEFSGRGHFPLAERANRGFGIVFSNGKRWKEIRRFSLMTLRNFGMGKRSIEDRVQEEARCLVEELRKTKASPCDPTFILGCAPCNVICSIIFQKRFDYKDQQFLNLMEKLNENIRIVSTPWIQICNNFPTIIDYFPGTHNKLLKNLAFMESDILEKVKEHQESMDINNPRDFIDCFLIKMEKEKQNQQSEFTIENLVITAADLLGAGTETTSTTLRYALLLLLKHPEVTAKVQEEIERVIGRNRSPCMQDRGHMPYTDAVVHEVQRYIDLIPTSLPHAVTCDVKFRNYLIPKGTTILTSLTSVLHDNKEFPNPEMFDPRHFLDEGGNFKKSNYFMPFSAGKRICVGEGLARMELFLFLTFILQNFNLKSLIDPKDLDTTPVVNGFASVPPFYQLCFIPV
Thyrotropin-releasing hormone receptor (Homo sapiens), sequence (P34981 whole entry, looked up): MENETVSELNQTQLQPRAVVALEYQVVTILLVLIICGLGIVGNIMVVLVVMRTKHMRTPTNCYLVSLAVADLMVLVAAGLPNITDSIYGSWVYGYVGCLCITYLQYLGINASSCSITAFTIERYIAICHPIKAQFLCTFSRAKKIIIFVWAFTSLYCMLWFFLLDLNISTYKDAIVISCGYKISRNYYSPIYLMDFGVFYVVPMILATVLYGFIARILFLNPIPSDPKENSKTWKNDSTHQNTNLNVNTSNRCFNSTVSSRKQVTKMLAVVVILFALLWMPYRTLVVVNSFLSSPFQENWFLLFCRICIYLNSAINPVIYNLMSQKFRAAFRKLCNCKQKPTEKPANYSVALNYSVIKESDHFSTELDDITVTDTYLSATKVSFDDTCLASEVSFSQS
Nuclear receptor subfamily 1 group I member 2 (Homo sapiens), sequence (O75469 whole entry, looked up): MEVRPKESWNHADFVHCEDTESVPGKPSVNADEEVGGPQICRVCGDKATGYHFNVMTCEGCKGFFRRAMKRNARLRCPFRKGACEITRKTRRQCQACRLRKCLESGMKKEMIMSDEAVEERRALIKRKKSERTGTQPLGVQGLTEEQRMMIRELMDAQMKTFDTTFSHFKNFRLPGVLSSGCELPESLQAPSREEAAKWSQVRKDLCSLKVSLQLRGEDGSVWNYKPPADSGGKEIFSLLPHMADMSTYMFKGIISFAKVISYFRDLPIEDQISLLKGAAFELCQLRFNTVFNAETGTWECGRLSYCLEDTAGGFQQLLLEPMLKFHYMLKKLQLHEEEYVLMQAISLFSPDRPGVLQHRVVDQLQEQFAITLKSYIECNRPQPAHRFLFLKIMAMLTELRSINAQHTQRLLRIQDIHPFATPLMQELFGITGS
Cytochrome P450 2C9 (Homo sapiens), sequence (P11712 whole entry, looked up): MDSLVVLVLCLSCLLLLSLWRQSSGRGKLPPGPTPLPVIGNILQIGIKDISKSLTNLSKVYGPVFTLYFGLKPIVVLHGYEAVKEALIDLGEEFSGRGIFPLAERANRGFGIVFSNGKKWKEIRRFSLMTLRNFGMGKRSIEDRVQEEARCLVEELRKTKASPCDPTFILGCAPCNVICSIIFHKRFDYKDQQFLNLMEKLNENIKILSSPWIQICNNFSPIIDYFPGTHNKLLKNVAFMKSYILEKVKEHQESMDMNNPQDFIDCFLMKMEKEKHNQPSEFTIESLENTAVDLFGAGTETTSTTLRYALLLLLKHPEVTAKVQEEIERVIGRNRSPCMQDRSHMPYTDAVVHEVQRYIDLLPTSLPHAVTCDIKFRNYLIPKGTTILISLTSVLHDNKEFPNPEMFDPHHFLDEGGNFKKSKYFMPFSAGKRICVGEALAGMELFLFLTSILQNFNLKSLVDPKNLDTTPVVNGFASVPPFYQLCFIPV
Cytochrome P450 1A2 (Homo sapiens), sequence (P05177 whole entry, looked up): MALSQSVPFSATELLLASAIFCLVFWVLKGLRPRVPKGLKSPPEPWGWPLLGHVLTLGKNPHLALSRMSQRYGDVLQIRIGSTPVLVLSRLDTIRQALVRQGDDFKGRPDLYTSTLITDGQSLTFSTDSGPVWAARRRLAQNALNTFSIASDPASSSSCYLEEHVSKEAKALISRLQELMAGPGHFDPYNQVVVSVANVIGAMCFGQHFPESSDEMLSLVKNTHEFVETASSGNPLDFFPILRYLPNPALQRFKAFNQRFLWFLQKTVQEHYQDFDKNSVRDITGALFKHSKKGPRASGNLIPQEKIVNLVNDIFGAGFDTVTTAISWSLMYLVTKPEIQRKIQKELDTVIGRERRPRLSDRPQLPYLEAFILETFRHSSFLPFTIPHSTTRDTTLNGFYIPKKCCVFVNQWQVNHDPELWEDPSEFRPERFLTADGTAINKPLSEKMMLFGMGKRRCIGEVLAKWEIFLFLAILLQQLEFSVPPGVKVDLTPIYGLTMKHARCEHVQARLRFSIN
Nuclear receptor subfamily 1 group I member 2 (Rattus norvegicus), sequence (Q9R1A7 whole entry, looked up): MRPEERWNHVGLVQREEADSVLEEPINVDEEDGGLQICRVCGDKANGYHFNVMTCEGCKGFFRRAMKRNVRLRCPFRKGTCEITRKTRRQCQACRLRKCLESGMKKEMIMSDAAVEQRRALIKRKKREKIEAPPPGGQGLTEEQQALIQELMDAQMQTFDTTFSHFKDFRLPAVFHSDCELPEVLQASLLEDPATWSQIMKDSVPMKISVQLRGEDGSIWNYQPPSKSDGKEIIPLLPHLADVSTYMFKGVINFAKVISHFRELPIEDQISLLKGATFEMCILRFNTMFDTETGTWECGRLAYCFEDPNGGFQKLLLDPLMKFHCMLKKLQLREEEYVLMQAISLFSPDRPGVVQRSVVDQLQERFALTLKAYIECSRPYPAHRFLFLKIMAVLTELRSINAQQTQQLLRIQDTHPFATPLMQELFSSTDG

For the compound `CCCCCCC(CO)CCCC` (stereo not given), the result in [1] and in assay [5] was inactive. In addition, the Potency result in assay [2], in assay [3], in assay [4], in assay [6], in assay [7] and in assay [8] was “inactive” in each case. The Potency result in assay [9], in [10], in assay [11], in [12] and in assay [13] was “inactive” each time.

As to `CC(C)N=C=NC(C)C`, the compound was called inactive in assay [1] and in assay [5]. In addition, the Potency result in [2], in assay [3], in assay [4], in [6], in [7] and in assay [8] was “inactive” in each case. In addition, the Potency result in assay [9], in assay [11], in [12] and in [13] was “inactive” each time.

With `C[C@@H]1C[C@H]2[C@@H]3CCC4=CC(=O)C=C[C@]4(C)[C@@]3(F)[C@@H](O)C[C@]2(C)[C@@]1(O)C(=O)COP(=O)(O)O`, the result in [1] and in assay [5] was inactive. Moreover, the Potency result in assay [2], in assay [3], in assay [4], in assay [6], in [7] and in assay [8] was “inactive” in each case. For the same compound, the Potency result in assay [9], in assay [10], in assay [11], in assay [12] and in assay [13] was “inactive” in each case.

Consider `CC1C(C)(C)C2=C(C(=O)CCC2)C1(C)C` (stereo not given), for which the outcome in assay [1] and in [5] was inactive. Also, the Potency result in [2], in assay [3], in assay [4], in assay [6], in [7] and in assay [8] was “inactive” throughout. Besides, the Potency result in [9], in assay [10], in [12] and in [13] was “inactive” each time.

In the case of `O=C(NS(=O)(=O)/C=C/c1ccccc1)c1ccc(F)cc1Cl`, the outcome in assay [1] and in assay [5] was inactive. Besides, the Potency entry in assay [2], in assay [3], in assay [4], in [6], in assay [8] and in [9] was “inactive” in each case. The Potency result in assay [11], in assay [12] and in assay [13] was “inactive” throughout. In assay [7], the Potency was 19.3 µM (active).

Regarding `CCCCCCC(O)CCCCCCCCCCC(=O)OC` (stereo not given), the call in assay [1] and in assay [5] was inactive. Besides, the Potency entry in [2], in assay [3], in [4], in [6], in assay [7] and in [8] was “inactive” each time. Also, the Potency result in [9], in assay [11] and in assay [12] was “inactive” each time. Further, the Potency in [10] is 35.6 µM (active).

With `O=S(=O)(Cl)c1c(Cl)cccc1Cl`, the call in [1] and in assay [5] was inactive. Further, the Potency result in assay [2], in assay [3], in assay [4], in assay [6], in assay [7] and in assay [9] was “inactive” each time. Besides, the Potency result in assay [10], in assay [11], in assay [12] and in assay [13] was “inactive” each time. For the same compound, in assay [8], the Potency was 25.1 µM (active).

On to `COc1ccc(C(=O)NCc2ccc(OCCN(C)C)cc2)cc1OC`, for which the outcome in [1] and in assay [5] was inactive. Also, the Potency result in [2], in assay [3], in [4], in assay [6], in assay [7] and in assay [15] was “inactive” throughout. For the same compound, the Potency result in assay [8], in assay [9], in [10], in assay [11] and in assay [12] was “inactive” each time. Moreover, in [14], the max activation is -0.841%.

For `CNc1c2c(nn1C)CCCC2`, the compound was called inactive in [1] and in assay [5]. The Potency result in [2], in [3], in [4], in assay [6], in assay [7] and in assay [15] was “inactive” throughout. Further, the Potency entry in [8], in assay [9], in [10], in [11] and in assay [12] was “inactive” in each case. Moreover, the max activation in assay [14] was -2.75%.
